± gives the standard deviation.
Each sequence was assayed on MILI (PIWIL2) piRISC loaded with piRNA #1 (26 nt) (assay: pre-steady-state target cleavage rate (min^-1); guide: piRNA #1 5'p-UGAGGUAGUAGGUUGUAUAGUAUCCA; MIWI and MILI are mouse PIWI proteins and EfPiwi is from a freshwater sponge; tags in brackets are library labels; higher = faster piRNA-guided slicing of the target). Details: auxiliary factor: 500 nM mouse GTSF1.
Summary of the method: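 Cleave-'n-Seq: 1 nM active affinity-purified piRISC with one synthetic guide and 0.1 nM transcribed, DNA-blocked target RNA library were mixed, with or without 500 nM GTSF1 partner protein, in HEPES–potassium acetate buffer at 33 °C for 0–8 or 0–960 min. Uncleaved targets were sequenced and normalised to depth and to weakly complementary targets, three trials were pooled, and k3 was capped at 0.0001 min^-1. The pre-steady-state cleavage rate was fitted […].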

Sequence	pre-steady-state target cleavage rate
GGAGACGUUACUUUACAACCUACUACCUCA	0.141 ± 0.01
GGAGACCUAUGAUUACAACCUACAUACCUCA	0.00484 ± 0.0019
GGAGACCAUACUAUAGAACCUACUACCUGA	0.00906 ± 0.0046
GGAGACCUAUGUAUACAACCUACUAGCUCA	0.0155 ± 0.0035
GGAGACGAUAGUAUACAACCUACUUCCUCA	0.0731 ± 0.015
GGAGACCUAUCAAUACAACCUACUUCCUCA	0.0355 ± 0.0087
GGAGACCUAUGAUAUGAUCCUACUACCACA	< 0.0001
GGAGACCUAUGAUAUGUACCUUCUACGUCA	< 0.0001
GGAGACCAUACUAUACAACCCACUACCUCA	0.0223 ± 0.0041
GGAGACCUAUGAUUACAAGCUUCUACCUCA	0.00347 ± 0.0023
GGAGACCUAUGAUAUGUACCUACUACCCUCA	< 0.0001
GGAGACCUAUGUCUACAACCUACUACCUCA	0.0245 ± 0.004
GGAGUGGAUAGUAUUCAACCUACUACCUCA	0.106 ± 0.011
GGAGACCUAACUAUACAGCCUACUACCUCA	0.0605 ± 0.018
GGAGUGCAUACUAUACAACCUACUUCCUCA	0.00653 ± 0.0022
GGAGACCUAACUAAACAACCUACUUCCUCA	0.0346 ± 0.013
GGAGACCUAUGUAGACAACCUACUACCUCA	0.0173 ± 0.0042
GGAGACCUAUGUAUACAACGUAGUACCUCA	0.0032 ± 0.0023
GGAGACCUAUGAUUACAACCUACUACUUCA	0.00418 ± 0.0024
GGAGAGGAUACUAAUGAACCUACUACCUCA	0.0555 ± 0.0058
GGAGACCUAACUAUACUACCUACUACGUCA	0.0596 ± 0.018
GGAGACCUAUGAUUACAACCUACUACCUCCA	0.00682 ± 0.0026
GGAGACCUAUCUAUACUACGUACUACCUCA	0.013 ± 0.0024
GGAGACCUAUGUAUACAACCAACUACCUCA	0.0033 ± 0.002

Source: the supplement of paper PMC10338343
